# Calls of active or inactive are those of the source. How the source made its calls: active means hit-call score of the fitted dose curve at least 0.9, where 1 is the maximum; inactive means score below 0.9.
# Test: CCTE_Shafer_MEA_acute_firing_rate_mean: CCTE's Neural Acute Assay for Mean Firing Rate, Shafer Lab (AID 2284009);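 further: analyzed for loss of signal so actives lower firing rate relative to DMSO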
# In short: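 Rat cortical neuron cultures matured to DIV 13 or 15, equilibrated 20 min at 37 C, then recorded 40 min for baseline. Compound (0.03-40 uM) added and a further 40 min recorded; percent change in mean firing rate calculated per well.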
Compound,outcome,AC50
ClCCOCCCl,inactive,
CCN(CC)CCO,inactive,
CCCCCOC(=O)c1ccccc1C(=O)OCCCCC,,2.58 µM (active)
N#CC(Br)Br,inactive,

# Test: CCTE_Harrill_HTTr_Viability_MCF7: CCTE's 6-hour Cell Viability Assessment for the High-Throughput Transcriptomics (HTTr) Platform, in MCF-7 cells cultured in DMEM + 10% fetal bovine serum, Harrill Lab (AID 2284010)
# In short: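 Eight-point concentration series, six-hour exposure. Propidium iodide exclusion imaged to assess membrane integrity as a cytotoxicity readout; bidirectional fitting was done with DMSO as negative control and activity baseline.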
row,Compound,outcome
1,CC(O)CCO (stereo not drawn),inactive
2,ClCCOCCCl,inactive
3,O=C(O)C1C2CCC(O2)C1C(=O)O (stereo not drawn),inactive
4,OCCCl,inactive
5,Cc1ccc(N=C=O)cc1N=C=O,inactive
6,Oc1ccc2ccc3cccc4ccc1c2c34,inactive
7,CCOc1cccc(C2(N3CCN(c4ccccc4)CC3)CCC(C)CC2)c1 (stereo not drawn),inactive
8,Cc1ccc([N+](=O)[O-])cc1,inactive
9,C=CCc1ccc2c(c1)OCO2,inactive
10,CCC12COCN1COC2,inactive
11,CCCCCCCCOC(=O)c1ccc(C(=O)OCCCCCCCC)c(C(=O)OCCCCCCCC)c1,inactive
12,CCN(CC)CCO,inactive
13,Cn1cc(-c2ccccc2)c(=O)c(-c2cccc(C(F)(F)F)c2)c1,inactive
14,C1=Cc2cccc3cccc1c23,inactive
15,COP(=S)(OC)SCN1C(=O)c2ccccc2C1=O,inactive
16,Cc1cccc(N)c1N,inactive
17,[O-][Cl+]O,inactive
18,Nc1ccc(Cc2ccc(N)cc2)cc1,inactive
19,N#CC(Br)(Br)C(N)=O,inactive
20,Clc1ccccc1Cl,inactive

row,Compound,outcome
1,Brc1ccc(Oc2ccccc2)cc1,inactive
2,CCCCCOC(=O)c1ccccc1C(=O)OCCCCC,inactive
3,OCCOCCO,inactive
4,CS(=O)(=O)NC(=O)c1cc(Oc2ccc(C(F)(F)F)cc2Cl)ccc1[N+](=O)[O-],inactive
5,Nc1ccc(Oc2ccc(N)cc2)cc1,inactive
6,Nc1cc(Cl)cc(C(=O)O)c1Cl,inactive
7,Clc1ccc(Cl)c(Cl)c1,inactive
8,CN(C)[C@@H]1C(=O)C(C(N)=O)=C(O)[C@@]2(O)C(=O)C3=C(O)c4c(O)cccc4[C@@](C)(O)[C@H]3C[C@@H]12,inactive
9,CN(C)C(=O)Nc1ccc(Cl)cc1,inactive
10,CC(C)(C)OOC(C)(C)CCC(C)(C)OOC(C)(C)C,inactive
11,CN(C)c1ccccc1,inactive
12,c1ccc2c(c1)oc1ccccc12,inactive
13,N#CC(Br)Br,inactive
14,COC(=O)c1ccccc1N,inactive
15,CCCCCCCCCCCCCN1CC(C)OC(C)C1 (stereo not drawn),inactive
16,Cc1ccc(N)cc1,inactive
17,c1ccc(C2CO2)cc1 (stereo not drawn),inactive
18,c1ccc2c(c1)-c1cccc3cccc-2c13,inactive
19,CN(C)c1ccc(C(=O)c2ccc(N(C)C)cc2)cc1,inactive

# Source: PubChem BioAssay (EPA / NIEHS)
